Assay [1] in a line: Nuclear factor erythroid 2-related factor 2/antioxidant responsive element (Nrf2/ARE) small molecule agonists: qHTS cell viability counter screen in human keratinocytes (AID 1919968; active means well fitted curve in the direction sought with a large enough effect in the repeat runs; an effect the other way counts as inactive or inconclusive; further: nearly all actives have a fitted effect of over 55% in size). The procedure, abridged:
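HaCaT ARE reporter line, 1,500 cells/well; 5 h settle, 37 C/5% CO2; cpd in DMSO pinned; 23 h exposure; CellTiter-Fluor, 1 h; fluorescence.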

Assay [2] in a line: Nuclear factor erythroid 2-related factor 2/antioxidant responsive element (Nrf2/ARE) small molecule agonists: luciferase reporter gene qHTS assay in human keratinocytes (AID 1919969). Further: nearly all actives have a fitted effect of over 35% in size. Background: A reporter such as luciferase makes a cellular process visible.
For assay [3], the target named is Gonadotropin-releasing hormone receptor (Homo sapiens) (UniProt P30968). Description: Human gonadotropin-releasing hormone receptor (GnRHR) small molecule agonists, calcium flux assay in GnRHR-HEK293 cells (AID 1920063). Further: nearly all actives have a fitted effect of over 35% in size. In outline:
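GnRHR-HEK293, 1500 cells/well, 18 h 37 C/5% CO2; Ca dye 1 h 37 C; cpd pinned (DMSO), agonist mode; kinetic FL 480/540, 3 min, 1 s reads; 15 conc, n=3.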
Background: A change in cytosolic calcium serves as a functional read-out for many receptors and channels.

In assay [4] the target is KiSS-1 receptor (Homo sapiens) (UniProt Q969F8). Description: Human kisspeptin (KISS1R) small molecule agonists, calcium flux assay in KISS1R-HEK293 cells (AID 1920064; active means well fitted curve in the direction sought with a large enough effect in the repeat runs; an effect the other way counts as inactive or inconclusive). The procedure, abridged: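 Stable human KISS1R HEK293 line; 18 h plating, 37 C/5% CO2; calcium dye 1 h 37 C; compound pin transfer; kinetic fluorescence Ex/Em 480/540, 3 min.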
Chain of KiSS-1 receptor (Homo sapiens) (Q969F8 whole entry, looked up): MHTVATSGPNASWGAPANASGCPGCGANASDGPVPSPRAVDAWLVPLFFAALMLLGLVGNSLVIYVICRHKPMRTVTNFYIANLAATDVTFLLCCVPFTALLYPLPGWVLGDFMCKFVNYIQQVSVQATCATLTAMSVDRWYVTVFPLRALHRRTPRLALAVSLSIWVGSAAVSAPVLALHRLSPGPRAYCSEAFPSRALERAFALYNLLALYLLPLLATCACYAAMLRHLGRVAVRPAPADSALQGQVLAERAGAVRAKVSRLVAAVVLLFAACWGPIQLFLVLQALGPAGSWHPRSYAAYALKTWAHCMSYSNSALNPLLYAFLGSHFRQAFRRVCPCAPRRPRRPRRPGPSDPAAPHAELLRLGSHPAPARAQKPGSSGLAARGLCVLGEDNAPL
The nature of assay [5]: G protein-coupled receptor (GPCR) small molecule agonists, calcium flux assay: HEK293 wild type cell line counter screen (AID 1920065). The procedure, abridged: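 Kinetic fluorescence at Ex/Em 480/540, recorded every second over 3 min, served as the read-out after compound addition. Each compound was tested at 15 concentrations in triplicate on cells pre-loaded with calcium dye for 1 h.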

Assay [6] can be described thus: p53 small molecule agonists, cell-based qHTS assay with human liver microsomes (AID 1963577).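 Further: p53 response element beta-lactamase reporter cells with liver microsomes plus NADPH.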 The procedure, abridged: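 HLM-supplemented p53RE-bla reporter assay: 16 h compound exposure at 37 C, microsomes and NADPH each 0.5 mg/mL final, read by fluorescence intensity.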
A general note: In qHTS, concentration-response curves come from the screen itself.

A short description of assay [7]: p53 small molecule agonists, cell-based qHTS assay with rat liver microsomes (AID 1963578). The procedure, abridged:
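Quantitative HTS of the Tox21 10K library: p53RE-bla cells, rat liver microsomes plus NADPH at 0.5 mg/mL final each, 16 h at 37 C, beta-lactamase fluorescence detection.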

A short description of assay [8]: p53 small molecule agonists, cell-based qHTS assay with human liver microsomes: qHTS cell viability counter screen (AID 1963579). Further: nearly all actives have a fitted effect of over 45% in size. The procedure, abridged: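 Viability of p53RE-bla cells is measured as CellTiter-Glo luminescence following a 16 h, 37 C incubation with compound, liver microsomes from human donors and NADPH.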
The nature of assay [9]: p53 small molecule agonists, cell-based qHTS assay with rat liver microsomes: qHTS cell viability counter screen (AID 1963580). Further: nearly all actives have a fitted effect of over 45% in size. In outline: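 p53RE-bla HCT-116 cells were exposed 16 h at 37 C to compounds with rat liver microsomes (0.5 mg/mL) and NADPH (0.5 mg/mL). Viability was measured in the same wells as ATP content by CellTiter-Glo luminescence.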
Assay [10] is described as follows: p53 small molecule agonists, cell-based qHTS assay: qHTS cell viability counter screen (AID 1963581). Further: nearly all actives have a fitted effect of over 45% in size. The procedure, abridged: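 HCT-116 p53RE-bla cells, 4,000/well, plated 5 h before compound pin transfer; 16 h at 37 C; bla substrate 2 h RT; then CellTiter-Glo, 30 min RT, luminescence.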
The nature of assay [11]: p53 small molecule agonists, cell-based qHTS assay (AID 1963582; active means well fitted activation curve with a large enough effect in the signal ratio in the repeat runs, not every such curve was filed as active; the % refers to the signal ratio). In outline: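 Reporter line: p53RE-bla. Pre-incubation 5 h, 37 C, 5% CO2; compound (DMSO, pin tool) 16 h, 37 C; B/G FRET substrate 2 h RT; fluorescence intensity read.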
The target of assay [12] is 5-hydroxytryptamine receptor 2A (Homo sapiens) (UniProt P28223). Description: 5-hydroxytryptamine receptor 2A (HTR2A) small molecule agonists, cell-based qHTS assay (AID 1963587). Further: nearly all actives have a fitted effect of over 30% in size. The procedure, abridged:
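CHO cells stably expressing human HTR2A, plated 18 h, loaded with calcium dye 1 h at 37 C. Agonist mode: compounds added and intracellular calcium fluorescence recorded kinetically for 2 min at 1 sec intervals.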

The target in assay [13] is Muscarinic acetylcholine receptor M1 (Homo sapiens) (UniProt P11229). The experiment in a line: Cholinergic receptor muscarinic 1 (CHRM1) small molecule antagonists, cell-based qHTS assay (AID 1963588). Further: nearly all actives have a fitted effect of over 40% in size. Further: potency means the concentration at half of the fitted maximal effect. In outline: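 CHRM1-CHO calcium-flux assay, antagonist mode. Cells were seeded 18 h, dye-loaded 1 h at 37 C and given compound for 5 min at RT, then acetylcholine was added at 50nM. FDSS fluorescence was read 3 min; 15 concentrations, three runs.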
Chain of Muscarinic acetylcholine receptor M1 (Homo sapiens) (P11229 whole entry, looked up): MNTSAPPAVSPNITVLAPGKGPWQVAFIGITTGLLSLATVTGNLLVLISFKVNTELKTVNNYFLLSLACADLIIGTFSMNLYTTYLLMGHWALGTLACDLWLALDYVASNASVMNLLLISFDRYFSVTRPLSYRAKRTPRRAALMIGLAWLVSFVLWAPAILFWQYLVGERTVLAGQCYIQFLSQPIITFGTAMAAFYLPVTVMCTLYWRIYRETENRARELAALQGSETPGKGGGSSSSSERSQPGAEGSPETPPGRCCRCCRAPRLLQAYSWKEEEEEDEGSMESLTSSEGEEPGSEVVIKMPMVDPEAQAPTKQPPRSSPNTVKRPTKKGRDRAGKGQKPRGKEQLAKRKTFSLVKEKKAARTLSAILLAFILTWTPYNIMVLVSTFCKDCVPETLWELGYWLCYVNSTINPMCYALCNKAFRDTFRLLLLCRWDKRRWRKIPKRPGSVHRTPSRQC

The target is the same in assay [14]. Description: Cholinergic receptor muscarinic 1 (CHRM1) small molecule agonists, cell-based qHTS assay (AID 1963589). Further: nearly all actives have a fitted effect of over 35% in size. The procedure, abridged:
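Human M1 in stable CHO line; 18 h plating, 1 h dye load 37 C; cpd added (agonist mode); Ca2+ fluorescence kinetic read, 1 s intervals; 15 conc, 3 runs.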

Assay [15] can be described thus: cAMP Responsive Elements (CRE) small molecule antagonists, cell-based qHTS assay (AID 1963591; active means well fitted inhibition curve with a large enough effect in the signal ratio in the repeat runs, not every such curve was filed as active; the % refers to the signal ratio). The procedure, abridged:
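Beta-lactamase reporter read by FRET substrate (LiveBLAzer B/G) after 2 h at room temperature. CRE-bla HEK293T cells had received compound plus 0.25 uM (final) NKH477 for 3 h at 37 °C.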

The target of assay [16] is Beta-2 adrenergic receptor (Homo sapiens) (UniProt P07550). The experiment in a line: Adrenergic beta2 receptor (ADRB2) small molecule antagonists, cell-based qHTS assay (AID 1963592). Further: series mostly up to about 92 µM; nearly all actives have a fitted effect of over 50% in size. In outline: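 Cells (CHO, stable ADRB2 overexpression) incubated 18-20hr at 37C; compounds added from DMSO; agonist mix (1nM isoproterenol, 100uM IBMX, 25uM Ro-20-1724) added; 0.5hr RT; d2-cAMP and anti-cAMP-cryptate added; 1hr RT; 665/615 nm read.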
Chain of Beta-2 adrenergic receptor (Homo sapiens) (P07550 whole entry, looked up): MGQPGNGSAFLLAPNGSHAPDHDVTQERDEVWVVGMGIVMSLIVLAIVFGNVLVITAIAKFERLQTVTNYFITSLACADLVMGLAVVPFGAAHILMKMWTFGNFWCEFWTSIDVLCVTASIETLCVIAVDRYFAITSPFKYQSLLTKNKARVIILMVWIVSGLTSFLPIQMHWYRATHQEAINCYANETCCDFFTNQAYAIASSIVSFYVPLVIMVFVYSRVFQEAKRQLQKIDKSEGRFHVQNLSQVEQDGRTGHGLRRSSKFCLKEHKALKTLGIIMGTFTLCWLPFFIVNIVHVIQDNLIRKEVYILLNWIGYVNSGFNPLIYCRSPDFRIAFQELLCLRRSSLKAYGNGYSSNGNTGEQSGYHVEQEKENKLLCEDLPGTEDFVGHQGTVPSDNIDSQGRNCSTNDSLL

For assay [17] the target is unchanged. Description: Adrenergic beta2 receptor (ADRB2) small molecule agonists, cell-based qHTS assay (AID 1963593).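 Further: CHO cells stably overexpressing human ADRB2.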 In outline: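 CHO cells stably over-expressing ADRB2 were plated overnight at 37C, then dosed with compounds plus a stimulation mix containing 100uM IBMX and 25uM Ro-20-1724 for 0.5hr at room temperature. cAMP was measured by HTRF competition, 1hr.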

For assay [18], the target named is D(2) dopamine receptor (Homo sapiens) (UniProt P14416). The experiment in a line: Dopamine D2 receptor (DRD2) small molecule agonists, cell-based qHTS assay (AID 1963594). Further: nearly all actives have a fitted effect of over 35% in size. In outline:
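HEK293 cells stably expressing human DRD2, pre-treated with PDE inhibitor Ro20-1724 (0.1 mM final) and compound 10 min at room temperature, then stimulated with NKH477 (200nM […]) for 30 min. cAMP read by HTRF (665/620 nm).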

Assay [19] deals with 5-hydroxytryptamine receptor 2A (Homo sapiens) (UniProt P28223). Description: 5-hydroxytryptamine receptor 2A (HTR2A) small molecule antagonists, cell-based qHTS assay (AID 1963586). Further: nearly all actives have a fitted effect of over 45% in size. The procedure, abridged:
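Antagonist-mode intracellular calcium assay: DOI (4 nM) added after 5 min compound pre-incubation at room temperature to dye-loaded HTR2A-CHO cells. Fluorescence followed for 3 min, sampled every second.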

The target of assay [20] is D(2) dopamine receptor (Homo sapiens) (UniProt P14416). The experiment in a line: Dopamine D2 receptor (DRD2) small molecule antagonists, cell-based qHTS assay (AID 1963595; active means well fitted inhibition curve with a large enough effect in the signal ratio in the repeat runs, with a control signal flat; the % refers to the signal ratio). In outline: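 Human DRD2 antagonist qHTS measuring cAMP by HTRF. The cells are exposed to compound for 10 min, then to NKH477 (200 nM) and quinpirole (12 nM) for 30 min at RT, with Ro20-1724 (0.1 mM) present throughout.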
Chain of D(2) dopamine receptor (Homo sapiens) (P14416 whole entry, looked up): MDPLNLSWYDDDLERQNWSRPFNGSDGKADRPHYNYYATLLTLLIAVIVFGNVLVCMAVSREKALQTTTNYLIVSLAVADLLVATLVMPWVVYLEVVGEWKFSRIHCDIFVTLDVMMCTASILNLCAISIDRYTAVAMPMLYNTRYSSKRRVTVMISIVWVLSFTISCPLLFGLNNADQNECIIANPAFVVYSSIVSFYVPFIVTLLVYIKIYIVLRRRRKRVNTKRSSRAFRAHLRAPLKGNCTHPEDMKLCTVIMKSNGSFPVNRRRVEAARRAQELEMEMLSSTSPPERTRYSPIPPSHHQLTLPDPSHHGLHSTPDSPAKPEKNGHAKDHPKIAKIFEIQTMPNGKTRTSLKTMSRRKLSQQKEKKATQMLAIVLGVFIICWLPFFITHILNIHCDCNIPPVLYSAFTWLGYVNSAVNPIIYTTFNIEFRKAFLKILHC

Records with an inconclusive call do not appear. Active and inactive are the calls of the source. Unless noted, the call rests on the fitted dose curve.

Chain of Gonadotropin-releasing hormone receptor (Homo sapiens) (P30968 whole entry, looked up): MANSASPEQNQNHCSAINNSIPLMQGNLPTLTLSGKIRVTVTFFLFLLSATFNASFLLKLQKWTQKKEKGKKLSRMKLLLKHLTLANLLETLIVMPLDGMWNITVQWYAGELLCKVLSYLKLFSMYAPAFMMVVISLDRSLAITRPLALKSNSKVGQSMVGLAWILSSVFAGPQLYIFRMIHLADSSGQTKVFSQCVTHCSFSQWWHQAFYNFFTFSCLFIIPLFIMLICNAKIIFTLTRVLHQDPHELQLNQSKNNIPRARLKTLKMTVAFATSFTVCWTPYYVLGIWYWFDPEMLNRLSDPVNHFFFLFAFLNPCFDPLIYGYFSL
Chain of 5-hydroxytryptamine receptor 2A (Homo sapiens) (P28223 whole entry, looked up): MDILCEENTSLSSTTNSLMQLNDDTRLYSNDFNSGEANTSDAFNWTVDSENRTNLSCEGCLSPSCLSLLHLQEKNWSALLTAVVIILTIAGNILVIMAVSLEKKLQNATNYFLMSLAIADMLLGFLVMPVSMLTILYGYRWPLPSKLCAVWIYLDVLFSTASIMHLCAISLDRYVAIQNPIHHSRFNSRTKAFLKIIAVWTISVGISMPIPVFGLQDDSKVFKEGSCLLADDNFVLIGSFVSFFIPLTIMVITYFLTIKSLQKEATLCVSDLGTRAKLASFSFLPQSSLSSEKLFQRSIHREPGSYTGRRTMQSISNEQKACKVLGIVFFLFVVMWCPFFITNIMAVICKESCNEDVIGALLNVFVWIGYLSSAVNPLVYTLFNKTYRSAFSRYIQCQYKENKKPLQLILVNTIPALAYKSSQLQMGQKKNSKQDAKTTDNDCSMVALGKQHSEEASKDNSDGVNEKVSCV

`CCOC(=O)O[C@]1(C(=O)OCCl)CC[C@H]2[C@@H]3CCC4=CC(=O)C=C[C@]4(C)[C@H]3[C@@H](O)C[C@@]21C`: the Potency result in assay [1], in assay [2], in assay [3], in assay [4], in assay [5] and in [6] was “inactive” each time. Moreover, the Potency entry in assay [7], in assay [8], in [9], in assay [10], in assay [11] and in assay [12] was “inactive” throughout. The Potency result in assay [13], in assay [14], in [15], in [16], in [17] and in assay [18] was “inactive” each time.
Consider `COC(CC(C)CCCC(C)(C)O)OC` (configuration not stated), for which the Potency entry in assay [1], in assay [2], in [3], in assay [4], in assay [5] and in assay [6] was “inactive” throughout. The Potency result in assay [7], in assay [8], in assay [9], in assay [10], in [11] and in [19] was “inactive” each time. The Potency entry in assay [13], in assay [14], in assay [15], in assay [16], in [18] and in assay [20] was “inactive” throughout.
For `C=CCOCC(CC)(CO)COCC=C`, the Potency entry in assay [1], in [2], in assay [3], in assay [4], in assay [5] and in assay [6] was “inactive” in each case. Further, the Potency result in [7], in [8], in assay [9], in assay [10], in [11] and in assay [19] was “inactive” each time. Besides, the Potency entry in assay [13], in assay [14], in assay [15], in assay [18] and in [20] was “inactive” in each case.
Turning to `C=C(C)C(=O)OCCNC(C)(C)C`, the Potency result in [1], in assay [2], in assay [3], in [4], in assay [5] and in [6] was “inactive” throughout. Moreover, the Potency result in [7], in [8], in assay [9], in assay [10], in assay [11] and in [19] was “inactive” each time. The Potency entry in assay [12], in [14], in [16], in assay [17], in assay [18] and in assay [20] was “inactive” in each case.
Turning to `C=C(C)C(=O)OCCC(F)(F)C(F)(F)C(F)(F)C(F)(F)C(F)(F)C(F)(F)F`, the Potency result in assay [1], in assay [2], in assay [3], in assay [4], in [5] and in [6] was “inactive” throughout. The Potency result in assay [7], in [8], in assay [9], in assay [10], in [11] and in [19] was “inactive” in each case. Further, the Potency result in [12], in assay [14], in [16], in assay [17], in assay [18] and in assay [20] was “inactive” in each case.
For `Nc1ccc([N+](=O)[O-])c(C(F)(F)F)c1`, the Potency entry in [1], in assay [2], in [3], in assay [4], in assay [5] and in assay [6] was “inactive” each time. Besides, the Potency result in assay [7], in [8], in [9], in [10], in assay [11] and in assay [19] was “inactive” throughout. Further, the Potency result in assay [14], in assay [15], in assay [16], in [18] and in assay [20] was “inactive” each time.
On to `C1=CCC2CC=CC2C1` (configuration not stated), for which the Potency result in assay [1], in assay [2], in assay [3], in assay [4], in assay [5] and in [6] was “inactive” throughout. Moreover, the Potency result in [7], in [8], in assay [9], in assay [10], in [11] and in [19] was “inactive” each time. Moreover, the Potency entry in assay [14], in [15], in [16], in assay [17] and in assay [20] was “inactive” throughout. Moreover, the Potency in [13] is 3.34 µM (active).
As for `O=S(=O)(O)C(F)(F)F`, the Potency entry in assay [1], in [2], in assay [3], in assay [4], in [5] and in assay [6] was “inactive” in each case. For the same compound, the Potency entry in assay [7], in assay [8], in assay [9], in [10], in [11] and in [19] was “inactive” each time. Also, the Potency result in assay [13], in assay [14], in assay [15], in [16], in assay [18] and in assay [20] was “inactive” each time.
As to `CCCc1cc(C(N)=S)ccn1`, the Potency result in assay [1], in assay [2], in assay [3], in assay [4], in assay [5] and in [6] was “inactive” each time. Moreover, the Potency result in assay [7], in [8], in assay [9], in [10], in assay [11] and in assay [19] was “inactive” in each case. The Potency entry in assay [12], in assay [14], in [15], in assay [17] and in assay [18] was “inactive” each time.
With `C/C=C/C(=O)C1=C(C)C=CCC1(C)C`, the Potency entry in assay [1], in assay [2], in [3], in assay [4], in [5] and in assay [6] was “inactive” each time. For the same compound, the Potency result in [7], in assay [8], in [9], in assay [10], in assay [11] and in assay [19] was “inactive” each time. Also, the Potency result in assay [12], in [14], in assay [16], in [17], in assay [18] and in assay [20] was “inactive” throughout.

(Values after PubChem BioAssay (Tox21).)
